Screening results from PubChem.
DRD3 antagonist: blocks the human D3 dopamine receptor; P35462; D3R cells, DiscoveRx beta-arrestin luminescence, antagonist mode; active compounds read low; max response, negative = inhibition, %; 360,000 compounds, 2.5% hits; in the data active = max response below about -50%
Target sequence (P35462 whole entry, looked up): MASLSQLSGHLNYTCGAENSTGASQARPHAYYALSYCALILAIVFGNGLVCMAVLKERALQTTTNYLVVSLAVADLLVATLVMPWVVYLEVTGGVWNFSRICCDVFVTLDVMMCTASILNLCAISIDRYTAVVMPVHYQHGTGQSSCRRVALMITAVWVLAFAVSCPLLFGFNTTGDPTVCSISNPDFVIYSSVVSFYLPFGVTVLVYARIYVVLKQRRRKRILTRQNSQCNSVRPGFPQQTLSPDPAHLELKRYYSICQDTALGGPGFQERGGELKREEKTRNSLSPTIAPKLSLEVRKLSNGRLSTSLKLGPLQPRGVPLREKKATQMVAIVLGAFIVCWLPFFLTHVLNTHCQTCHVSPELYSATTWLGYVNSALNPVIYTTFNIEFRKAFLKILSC
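Cells expressing the human receptor were seeded at 1500 cells/well, incubated overnight at 37 degrees C in 5% CO2, then exposed to library compounds with dopamine controls for 90 minutes at 37 degrees C before luminescent detection.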
D1 agonist: agonists of human D1 dopamine receptor | activation, % at 2 µM | HEK293 T-REx D1 cells, calcium flux, agonist mode | 360,000 compounds, 1% hits | AID 504660 | P21728; in the data active = activation above about 30%
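Tetracycline-induced HEK293 TREx D1 cells, force-coupled to calcium signalling, were dye-loaded with a no-wash calcium kit. Compound was pin-added after a 10 s baseline. Fluorescence was read kinetically at 1 cycle/s for 180 s, with calcium rises flagged as agonism.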
D1 antagonist: antagonists of human D1 dopamine receptor. P21728. HEK293 TREx D1 cells, calcium flux, dopamine EC80; active compounds read low. activity change, negative = inhibition, % at 10 µM. 360,000 compounds, 3.2% hits. AID 504652; in the data active = activity change below about -30%
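Compound effects on dopamine-evoked calcium signalling were measured in tetracycline-induced HEK293 Trex D1 cells. Dopamine at EC80 followed a 180 s compound pre-read, and fluorescence was tracked kinetically for 180 s more.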
D1 PAM: human D1 dopamine receptor positive modulation | AID 504651 | HEK293 TREx D1 cells, calcium flux, dopamine EC20 potentiation | P21728 | potentiation, % at 10 µM | 360,000 compounds, 0.036% hits; in the data active = potentiation above about 30%
DRD3 agonist: D3 dopamine receptor (human) agonism; D3R DiscoveRx beta-arrestin cells, luminescence, 90 min; max activation, %; 410,000 compounds, 0.58% hits; AID 652048; in the data active = max activation above about 30%
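Agonist-mode cell screen: cells plated at 1500/well and incubated overnight at 37 °C, then exposed to library compounds for 90 min at 37 °C. Detection reagent was added for 30–60 min at room temperature, and luminescence was read.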
Of the large screens only hits and unclear results are named; the others gave an inactive call; ! = not confirmed by another sample. Compounds with a hit are over-represented: about 6.1% of the library has one in this group of screens.

Cc1ccc(C(=O)O)c(C(=O)Nc2nc3ccccc3s2)c1	DRD3 agonist 30
CCOC(=O)c1nnn(CC(=O)NC(=O)Nc2ccc(F)cc2)c1C(=O)OCC	D1 agonist 42!
Cc1cc(NC(=O)Nc2cccc(Cl)c2)n(-c2ccccc2)n1	none
Nn1c(SCc2cccc(F)c2)nnc1-c1ccncc1	none
Cc1ccccc1C(=O)Nc1cccc(C(=O)OCc2cc(=O)n3c4c(sc3n2)CCCC4)c1	none (no result: DRD3 antagonist)
O=C(O)c1cccc(N2C(=O)c3cccc4cccc(c34)C2=O)c1	none
O=C(CCCN1C(=O)/C(=C\c2ccccc2)SC1=S)N1CCOCC1	none (no result: D1 agonist, D1 antagonist, D1 PAM)
O=C(Nc1ccc(Cl)cc1)Nc1nnc(SCc2ccc(Cl)cc2)s1	none
CC1CCN(S(=O)(=O)c2ccc3nc(Nc4cccc(F)c4)ccc3c2)CC1	none (no result: DRD3 antagonist)
O=C(Nc1c2c(nn1-c1ccc(Cl)cc1)CS(=O)(=O)C2)c1ccc(Br)cc1	D1 antagonist -31.9 (no result: DRD3 antagonist)
Cc1cc(N2CCC(C(=O)NCCC(C)C)CC2)n2nc(C)c(-c3ccc(Cl)cc3)c2n1	none (no result: DRD3 antagonist)
COc1cc(CC(=O)O)c([N+](=O)[O-])cc1OC	none
Cc1noc(C)c1COc1ccc(C(=O)Nc2ccccc2)cc1	DRD3 antagonist -55
COc1ccccc1N1CCN(CCCn2c(=S)[nH]c3ccccc3c2=O)CC1	DRD3 antagonist -109, D1 antagonist -88
Cc1ccc(CNS(=O)(=O)c2ccc(C(C)(C)C)cc2)n1C	D1 antagonist -30.6
COc1ccc(NC(=O)COC(=O)C2CCCCC2)c([N+](=O)[O-])c1	none
O=C(Nc1nnc(-c2ccc(Cl)cc2)o1)Nc1ccccc1Cl	none
O=C(N/N=C/c1ccc(Cl)cc1Cl)c1ccncc1	none
COC(=O)C1=C(C(=O)c2ccccc2)C(c2ccc(O)c(OC)c2)n2nnnc2N1 (centres undefined)	none (no result: D1 antagonist)
O=S(=O)(c1cc(Br)c(Br)s1)N1CCN(c2ccccc2)CC1	none (no result: DRD3 antagonist)
O=C1CC(c2ccsc2)Sc2ccccc2N1 (centres undefined)	D1 antagonist -32
Cc1ccc(NC(=O)CC2Sc3ccc(C(F)(F)F)cc3NC2=O)cc1 (centres undefined)	none (no result: DRD3 antagonist)
Cc1ccc(Cn2c(CN3CCC(C(=O)NCCc4ccccc4)CC3)cc3ccccc32)cc1	D1 agonist 43 (no result: DRD3 antagonist)
CCCOc1ccccc1N/C(=N/c1nc(C)cc(C)n1)NC(=O)Nc1ccc(Cl)cc1	D1 antagonist -50
O=C(CSc1nnc(CNc2ccccc2)o1)N1CCc2ccccc21	DRD3 agonist 44
COc1ccc(CS(=O)(=O)/C(Cl)=C(/Cl)C(=O)Nc2ccc(OC)nc2)cc1	DRD3 antagonist -51
CC1CCN(c2ccc3nnc(CCC(=O)Nc4ccc(F)c(F)c4)n3n2)CC1	D1 antagonist -30
CN1CCN(CCCNC(=O)CN2C(=O)COc3ccccc32)CC1	none
COc1ccc(N2CCN(c3c4c(nc5nncn35)CCC4)CC2)cc1	none (no result: DRD3 antagonist)
